A number with no mark means an inactive call. For some assays here: Measured potencies and affinities stand elsewhere. Active and inactive are the calls of the source. Unless noted, the rule behind the calls is not given here.
Assays:
[1] = antimalarial activity against Dd2 strain (AID 2302;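 active = growth inhibition above 50% at the single 2 µM test dose, taken to imply half-maximal potency below 2 µM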;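 note: 0% = DMSO untreated growth and 100% = chloroquine plus artemisinin killed control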); conditions: P. falciparum Dd2 in RBCs, LDH growth readout, 72 h; at 2 µM; hits give high values
[2] = HepG2 cytotoxicity, primary screen, cytotoxicity control for P. falciparum antimalarial project, cell-based, ATP luminescence (AID 2303;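 active = inhibition above 50%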;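 note: 0% = DMSO wells and 100% = digitonin-killed cells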); conditions: HepG2 viability, 24-48 h, at 10 µM, hits give high values
[3] = biological target: L-lactate dehydrogenase (Plasmodium falciparum (isolate CDC / Honduras)) (UniProt Q27743); assay: PfLDH activity inhibition – cell lysate, 3D7 strain, counter-screen for P. falciparum growth inhibition project (AID 2304);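 note: 0% = vehicle and 100% = reference inhibitor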; conditions: P. falciparum 3D7 crude extract, LDH APAD/NBT absorbance; at 2 µM; hits give high values
L-lactate dehydrogenase (Plasmodium falciparum (isolate CDC / Honduras)), sequence (Q27743 whole entry, looked up): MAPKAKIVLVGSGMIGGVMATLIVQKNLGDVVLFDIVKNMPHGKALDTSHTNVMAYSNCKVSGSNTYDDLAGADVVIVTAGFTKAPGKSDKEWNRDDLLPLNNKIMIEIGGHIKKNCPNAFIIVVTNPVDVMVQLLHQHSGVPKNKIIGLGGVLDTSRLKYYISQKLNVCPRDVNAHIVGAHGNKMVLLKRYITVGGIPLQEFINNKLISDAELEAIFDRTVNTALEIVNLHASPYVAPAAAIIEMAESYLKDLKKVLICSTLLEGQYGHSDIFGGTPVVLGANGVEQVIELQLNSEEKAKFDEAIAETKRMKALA

[4] = inhibition of 3D7 malaria parasite growth – strain 3D7 (AID 2306);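 note: 0% = DMSO wells and 100% = chloroquine plus artemisinin control wells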; conditions: P. falciparum 3D7 erythrocytic growth, LDH absorbance, 72 h; at 2 µM; hits give high values
[5] = biological target: Calcium-dependent protein kinase 1 (Plasmodium falciparum (isolate 3D7)) (UniProt P62344); assay: PfCDPK1 kinase inhibitors, biochemical, TCAMS library (AID 1159585; cut-off not given, nearly all actives have IC50 up to about 0.98 µM;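 note: inhibitors leave more ATP so luminescence rises with inhibition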); conditions: recombinant PfCDPK1, Kinase-Glo ATP depletion luminescence
Calcium-dependent protein kinase 1 (Plasmodium falciparum (isolate 3D7)), sequence (P62344 whole entry, looked up): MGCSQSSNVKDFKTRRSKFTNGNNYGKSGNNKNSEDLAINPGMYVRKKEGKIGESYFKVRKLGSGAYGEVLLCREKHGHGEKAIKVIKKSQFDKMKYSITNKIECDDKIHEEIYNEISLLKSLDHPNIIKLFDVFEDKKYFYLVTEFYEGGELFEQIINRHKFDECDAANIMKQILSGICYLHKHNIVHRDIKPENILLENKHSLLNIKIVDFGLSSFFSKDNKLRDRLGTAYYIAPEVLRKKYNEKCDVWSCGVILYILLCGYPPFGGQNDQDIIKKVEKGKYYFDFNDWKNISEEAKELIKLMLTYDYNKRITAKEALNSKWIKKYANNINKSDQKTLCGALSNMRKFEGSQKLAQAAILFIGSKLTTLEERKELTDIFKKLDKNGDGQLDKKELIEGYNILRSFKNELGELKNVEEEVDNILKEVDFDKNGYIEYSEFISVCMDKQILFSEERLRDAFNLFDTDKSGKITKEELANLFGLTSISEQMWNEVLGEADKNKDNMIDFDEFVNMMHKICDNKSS

[6] = biological target: Plasmodium falciparum protein kinase 6 (PK6, PF3D7_1337100) (UniProt Q8IDW1); assay: PfPK6 kinase inhibitors, biochemical, TCAMS library (AID 1159586); conditions: recombinant PfPK6, Kinase-Glo ATP depletion luminescence
Plasmodium falciparum protein kinase 6 (PK6, PF3D7_1337100), sequence (Q8IDW1 1-305): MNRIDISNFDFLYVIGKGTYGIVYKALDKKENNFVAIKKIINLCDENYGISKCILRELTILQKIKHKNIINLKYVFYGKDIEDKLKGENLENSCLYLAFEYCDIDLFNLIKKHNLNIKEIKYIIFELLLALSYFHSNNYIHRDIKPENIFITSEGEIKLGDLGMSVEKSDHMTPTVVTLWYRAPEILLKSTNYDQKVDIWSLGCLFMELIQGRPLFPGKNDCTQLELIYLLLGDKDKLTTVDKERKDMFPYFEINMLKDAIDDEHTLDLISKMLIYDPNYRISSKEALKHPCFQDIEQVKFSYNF

[7] = biological target: Protein kinase 7 (PK7), Plasmodium falciparum 3D7 (PF3D7_0213400) (UniProt Q7YTF7); assay: inhibition of Plasmodium PK7 catalytic activity – biochemical, TCAMS antimalarial set, Kinase-Glo luminescence (AID 1159587); conditions: recombinant PfPK7, Kinase-Glo ATP depletion luminescence
Protein kinase 7 (PK7), Plasmodium falciparum 3D7 (PF3D7_0213400), sequence (Q7YTF7 1-343): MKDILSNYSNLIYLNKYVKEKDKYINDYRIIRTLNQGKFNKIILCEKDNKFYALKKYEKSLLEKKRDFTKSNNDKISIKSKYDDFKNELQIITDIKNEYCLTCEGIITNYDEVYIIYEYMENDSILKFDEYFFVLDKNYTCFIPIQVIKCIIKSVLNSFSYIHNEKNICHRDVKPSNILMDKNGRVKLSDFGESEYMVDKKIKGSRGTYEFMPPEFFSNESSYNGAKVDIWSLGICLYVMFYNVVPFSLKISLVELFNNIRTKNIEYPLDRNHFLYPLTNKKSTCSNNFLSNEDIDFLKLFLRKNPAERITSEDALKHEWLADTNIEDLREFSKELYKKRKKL

[8] = biological target: Calcium-dependent protein kinase 4 (Plasmodium falciparum (isolate 3D7)) (UniProt Q8IBS5); assay: PfCDPK4 kinase inhibitors, biochemical, TCAMS library (AID 1159588; cut-off not given, nearly all actives have IC50 up to about 0.91 µM); conditions: recombinant PfCDPK4, Kinase-Glo ATP depletion luminescence
Calcium-dependent protein kinase 4 (Plasmodium falciparum (isolate 3D7)), sequence (Q8IBS5 whole entry, looked up): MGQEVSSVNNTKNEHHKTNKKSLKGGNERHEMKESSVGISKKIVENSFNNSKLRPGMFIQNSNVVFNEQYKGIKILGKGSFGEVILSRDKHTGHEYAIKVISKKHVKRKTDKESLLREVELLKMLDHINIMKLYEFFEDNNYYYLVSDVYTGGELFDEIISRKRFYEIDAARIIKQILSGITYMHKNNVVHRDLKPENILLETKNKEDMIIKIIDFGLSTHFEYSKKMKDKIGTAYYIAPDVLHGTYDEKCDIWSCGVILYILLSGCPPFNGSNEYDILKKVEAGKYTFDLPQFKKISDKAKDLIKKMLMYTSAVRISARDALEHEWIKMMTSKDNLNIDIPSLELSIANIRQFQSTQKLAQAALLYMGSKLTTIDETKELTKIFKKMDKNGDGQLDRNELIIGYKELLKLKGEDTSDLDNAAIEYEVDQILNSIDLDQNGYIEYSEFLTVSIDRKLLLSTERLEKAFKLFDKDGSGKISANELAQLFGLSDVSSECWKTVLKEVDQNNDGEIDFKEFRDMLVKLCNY

Compound | growth inhibition [1] | inhibition [2] | inhibition [3] | growth inhibition [4] | outcome [5] | outcome [6] | outcome [7] | outcome [8]
c1ccc2c(NCCCCCCCNc3ccnc4ccccc34)ccnc2c1 | 94% (active) | 91% (active) | 1% | 101% (active) | inactive | inactive | inactive | inactive
CC(C)C[C@H](NC(=O)[C@H](Cc1ccccc1)NC(=O)CCN1C(=O)COc2ccc(C(=O)O)cc21)C(=O)NC(CC1CCCCC1)C(O)CC(=O)NCCCn1ccnc1 (stereo not given in full) | -4% | -3% | -8% | 99% (active) | inactive | inactive | inactive | inactive
CCOc1ccc(C2CCN(CCCCNC(=O)c3ccc(NC(=O)c4ccc(Cl)cc4)cc3)CC2)c(OCC)c1 | 95% (active) | 14% | 0% | 101% (active) | inactive | inactive | inactive | inactive
Cc1cc(-c2ccc3c(c2)CCN(CCC2CCC(NC(=O)/C=C/c4ccc(F)cc4)CC2)CC3)on1 (stereo not given) | 47% | 29% | -4% | 98% (active) | inactive | inactive | inactive | inactive
CC(Cc1ccc(NC(=O)c2ccc(NCCc3ccccc3)cc2)cc1)NCCc1cccc(Cl)c1 (stereo not given) | 1% | 25% | 4% | 92% (active) | inactive | inactive | inactive | inactive
COc1cc2c(cc1OCCN1CCC(N3CCCCC3)CC1)N(C(=O)/C=C/c1ccccc1Cl)CC2 | 41% | 36% | -1% | 102% (active) | inactive | inactive | inactive | inactive
CCCc1cc(Cc2cnc(N)nc2N)cc(CCC)c1OCCCCC(=O)OCC | -3% | 1% | 4% | 93% (active) | inactive | inactive | inactive | inactive
Cc1cc(C2CCN(CCCCNC(=O)c3ccc(-c4ccc(C#N)cc4)cc3)CC2)c(C)cc1O | 96% (active) | 27% | 3% | 96% (active) | inactive | inactive | inactive | inactive
Cc1n[nH]c(C)c1C1CCN(CC2CCC(NC(=O)/C=C/c3ccc(Cl)c(Cl)c3)CC2)CC1 (stereo not given) | 53% (active) | 15% | 3% | 101% (active) | inactive | inactive | inactive | inactive
COc1ccc2nccc([C@@H](O)CN3CCC(NCc4cc5ccc(C#N)cc5[nH]4)CC3)c2c1 | 39% | 31% | 0% | 100% (active) | inactive | inactive | inactive | inactive
COc1cc(CN2CCC(N3CCc4cc(NC(=O)c5cc(C)on5)ccc43)C2)ccc1F (stereo not given) | 96% (active) | 1% | 0% | 91% (active) | inactive | inactive | inactive | inactive
Cc1cccc2[nH]c(=O)c([N+](=O)[O-])c(O)c12 | -2% | -2% | -2% | 95% (active) | inactive | inactive | inactive | inactive
CC1CN(c2ccc(NC(=O)c3ccc(F)cc3)cc2)CCN1Cc1cccc(F)c1 (stereo not given) | 76% (active) | 11% | 2% | 81% (active) | inactive | inactive | inactive | inactive
COc1ccc2nccc(NN=Cc3ccc(N(C)C)cc3)c2c1 | 95% (active) | 4% | -6% | 101% (active) | inactive | inactive | inactive | inactive
CC(=O)c1ccc(NC(=O)CSc2nc(-c3ccccc3Cl)ns2)cc1 | 72% (active) | -13% | -1% | 89% (active) | inactive | inactive | inactive | inactive
COc1cc2nc(N3CCC(CNC(=O)c4ccc(C(C)=O)cc4)CC3)nc(N)c2cc1OC | 15% | 10% | 1% | 96% (active) | inactive | inactive | inactive | inactive
COc1cc(NC(=O)Nc2ccc([N+](=O)[O-])cc2OC)c(OC)cc1Cl | 6% | 38% | 3% | 87% (active) | inactive | inactive | inactive | inactive
CNC(=O)C1Cc2c([nH]c3c(C)cccc23)C2(N1)C(=O)Nc1ccc(OC(F)(F)F)cc12 (stereo not given) | 50% (active) | -7% | -3% | 100% (active) | inactive | inactive | inactive | inactive
COc1cncc(/C=C/c2cncc(C(=O)NCCc3ccc(Cl)cc3Cl)c2)c1 | 49% | -3% | -9% | 99% (active) | inactive | inactive | inactive | inactive
O=C1C2=C(Nc3ccccc3SC2c2ccccc2)c2ccccc21 (stereo not given) | 94% (active) | 5% | -7% | 86% (active) | inactive | inactive | inactive | inactive

Compound | growth inhibition [1] | inhibition [2] | inhibition [3] | growth inhibition [4] | outcome [5] | outcome [6] | outcome [7] | outcome [8]
N#Cc1c(N2CCCCCC2)nc(N)c2c(N)nc3c(c12)CC(=O)N3c1ccc(F)cc1 | 91% (active) | -7% | -1% | 97% (active) | inactive | inactive | inactive | inactive
O=C(N[C@H]1CCN(Cc2ccc(OCCCN3CCCCC3)cc2)C1)c1ccc2ccccc2c1 | 32% | 8% | 5% | 97% (active) | inactive | inactive | inactive | inactive
CC1(C)CCCN(C(=O)c2cccc(-n3nc(-c4ccc(Cl)cc4)cc3N)c2)C1 | 98% (active) | 13% | -2% | 101% (active) | inactive | inactive | inactive | inactive
CCCC(C)c1cnc2nc(N)nc(N)c2c1C (stereo not given) | 1% | 67% (active) | 3% | 95% (active) | inactive | inactive | inactive | inactive
CCc1ccc(NC(=O)c2cccc(CN3CCCN(Cc4ccc(OC)cc4)CC3)c2)cc1 | -6% | 35% | 5% | 97% (active) | inactive | inactive | inactive | inactive
O=C(NC1CCCCC1)C1CCCN(C(=O)c2ccc(O)c(-c3ccc(Cl)c(Cl)c3)c2)C1 (stereo not given) | 42% | 22% | 0% | 89% (active) | inactive | inactive | inactive | inactive
COc1ccc(Nc2ncc3c(-c4cccc(NC(=O)c5ccc(N)cc5)c4)c[nH]c3n2)cc1OC | 31% | 83% (active) | -3% | 84% (active) | inactive | inactive | inactive | inactive
CC1(C)N=C(N)N=C(N)N1c1ccccc1 | 1% | 16% | -4% | 98% (active) | inactive | inactive | inactive | inactive
N/C(=N\c1ncccn1)Nc1cccc(Cc2ccccc2)n1 | 34% | 51% (active) | -2% | 90% (active) | inactive | inactive | inactive | inactive
CCN1CCC(NCc2ccc(-c3ccc(Cl)s3)cc2)CC1 | 23% | 42% | -4% | 96% (active) | inactive | inactive | inactive | inactive
CCNc1cc(C(=O)N[C@@H](Cc2ccccc2)[C@H](O)CNC2CCC(C(C)(C)C)CC2)cc(N2CCCC2=O)c1 (stereo not given in full) | 98% (active) | 38% | -3% | 98% (active) | inactive | inactive | inactive | inactive
O=C(Nc1cccc(CN2CCN(Cc3ccc(O)cc3)CC2)c1)c1cc2ccccc2o1 | 12% | 8% | -3% | 81% (active) | inactive | inactive | inactive | inactive
Cc1onc(-c2c(Cl)cccc2Cl)c1C(=O)N1CCc2cc3nccc(N4CCN5CCC[C@H]5C4)c3cc21 | 58% (active) | 3% | -5% | 101% (active) | inactive | inactive | inactive | inactive
Cc1ccc(Sc2ccc(NC(=O)CN3CCN(C(=O)c4ccco4)CC3)cc2)cc1C | 84% (active) | 14% | 1% | 92% (active) | inactive | inactive | inactive | inactive
O=C(Nc1ccc(C(F)(F)F)cc1)NC1CCN(c2ccnc3cc(Cl)ccc23)CC1 | 74% (active) | 22% | -3% | 102% (active) | inactive | inactive | inactive | inactive
Cc1cccc2[nH]c(-c3cccc(-c4ccc(NC(=O)C5CCN(C)CC5)cc4)c3)nc12 | 100% (active) | 16% | 3% | 101% (active) | inactive | inactive | inactive | inactive
O=C(Nc1ccc(Cl)c(Cl)c1)Nc1ccccc1N1CCNCC1 | 22% | 17% | 1% | 101% (active) | inactive | inactive | inactive | inactive
COc1cc(-c2ccc(-c3cnc(N)nc3OC)[nH]2)cc(OC)c1OC | 54% (active) | -3% | -2% | 101% (active) | inactive | inactive | inactive | inactive
COc1cc(-c2nc(-c3ccccc3)c(-c3ccc([N+](=O)[O-])cc3)[nH]2)cc(OC)c1O | 56% (active) | 7% | -3% | 98% (active) | inactive | inactive | inactive | inactive
O=C(Nc1ccc2c(c1)CCN2C1CCN(Cc2ccc(F)cc2Cl)C1)c1ccco1 (stereo not given) | 96% (active) | 4% | 2% | 97% (active) | inactive | inactive | inactive | inactive

Source: PubChem BioAssay
